# Laboratory results from PubChem BioAssay.
# Values without a mark were called inactive. The list shows a part of the results. Activity calls are given as the source filed them. Rule as the data show it, unless noted: active = inhibition above about 25%; inactive = the rest.
# Columns and labels:
# [1] = molecular target: Nuclear receptor coactivator 1 (Homo sapiens) (UniProt Q15788); assay: SRC1 coactivator transcriptional activity inhibitors, confirmation, cell-based, luminescence, quadruplicate (AID 588820;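 active = mean inhibition above 46.68%, the untreated control wells mean plus 3 SD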;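 also: 0% = DMSO wells and 100% = gossypol 36 µM treated wells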); settings: HEK293 GAL4-SRC1 luciferase reporter, at 3.6 µM, active compounds read high
# Chain of Nuclear receptor coactivator 1 (Homo sapiens) (Q15788 whole entry, looked up, the tested form may be a part): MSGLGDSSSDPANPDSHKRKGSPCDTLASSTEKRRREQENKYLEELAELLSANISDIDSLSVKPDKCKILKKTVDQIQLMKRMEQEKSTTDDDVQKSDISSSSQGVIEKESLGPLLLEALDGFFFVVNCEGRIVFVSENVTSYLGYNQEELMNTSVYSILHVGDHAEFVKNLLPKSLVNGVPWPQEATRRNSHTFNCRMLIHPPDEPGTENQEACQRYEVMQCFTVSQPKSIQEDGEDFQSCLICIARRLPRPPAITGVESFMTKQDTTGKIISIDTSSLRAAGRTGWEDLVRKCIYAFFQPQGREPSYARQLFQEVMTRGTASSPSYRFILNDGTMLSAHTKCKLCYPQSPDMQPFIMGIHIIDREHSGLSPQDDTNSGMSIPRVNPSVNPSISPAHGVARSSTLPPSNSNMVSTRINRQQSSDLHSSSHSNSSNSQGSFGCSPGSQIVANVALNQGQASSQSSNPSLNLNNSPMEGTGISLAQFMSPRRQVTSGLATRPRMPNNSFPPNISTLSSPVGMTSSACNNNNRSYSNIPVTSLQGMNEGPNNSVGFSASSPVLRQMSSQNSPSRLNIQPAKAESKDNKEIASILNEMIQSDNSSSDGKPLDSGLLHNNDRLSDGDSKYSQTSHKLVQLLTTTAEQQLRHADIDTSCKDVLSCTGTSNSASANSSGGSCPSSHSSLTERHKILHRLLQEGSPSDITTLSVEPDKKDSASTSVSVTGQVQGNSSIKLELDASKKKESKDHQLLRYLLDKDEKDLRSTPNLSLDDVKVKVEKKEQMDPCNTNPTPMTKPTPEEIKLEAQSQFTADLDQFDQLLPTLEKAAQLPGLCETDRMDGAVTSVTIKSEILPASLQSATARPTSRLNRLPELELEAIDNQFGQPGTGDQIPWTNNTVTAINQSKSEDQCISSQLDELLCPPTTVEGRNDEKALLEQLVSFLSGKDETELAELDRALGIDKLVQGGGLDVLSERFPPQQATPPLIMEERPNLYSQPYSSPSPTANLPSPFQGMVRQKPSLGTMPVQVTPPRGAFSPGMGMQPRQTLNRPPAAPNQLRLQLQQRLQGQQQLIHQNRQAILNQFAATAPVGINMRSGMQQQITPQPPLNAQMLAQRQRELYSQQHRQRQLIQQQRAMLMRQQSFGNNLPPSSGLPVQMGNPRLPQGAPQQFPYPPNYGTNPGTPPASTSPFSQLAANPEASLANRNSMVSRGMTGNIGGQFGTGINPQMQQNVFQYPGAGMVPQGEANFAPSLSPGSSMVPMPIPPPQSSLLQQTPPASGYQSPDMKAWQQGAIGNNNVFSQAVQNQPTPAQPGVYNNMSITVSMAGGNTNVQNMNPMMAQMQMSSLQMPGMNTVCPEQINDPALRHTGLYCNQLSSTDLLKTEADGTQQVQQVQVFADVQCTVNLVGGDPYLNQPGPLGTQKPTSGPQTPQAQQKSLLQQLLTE
# [2] = VP16 transactivation inhibitors, counter-screen for SRC1 inhibitor project, cell-based, luminescence, high throughput (AID 588824); settings: cell-based VP16 transactivation luciferase luminescence; at 3.6 µM; active compounds read high
# [3] = test system: transactivating tegument protein VP16 (Human herpesvirus 1); assay: VP16 transactivation reporter inhibitors, counter-screen for SRC2 inhibitor project, cell-based, luminescence, single concentration (AID 652007; in the data active = inhibition above about 36%); settings: cell-based VP16 transactivation luciferase reporter, at 8.9 µM, active compounds read high
# [4] = molecular target: Nuclear receptor coactivator 2 (Homo sapiens) (UniProt Q15596); assay: SRC2 coactivator transcriptional activity inhibitors, confirmation, cell-based, luminescence, HEK293, triplicate (AID 652008;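 active = mean inhibition above 46.5%, the solvent-only control mean plus 3 SD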;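 also: 0% = DMSO-treated cells and 100% = Gossypol at 36 µM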); settings: HEK293 GAL4-SRC2 luciferase reporter, at 8.9 µM, active compounds read high
# Chain of Nuclear receptor coactivator 2 (Homo sapiens) (Q15596 whole entry, looked up, the tested form may be a part): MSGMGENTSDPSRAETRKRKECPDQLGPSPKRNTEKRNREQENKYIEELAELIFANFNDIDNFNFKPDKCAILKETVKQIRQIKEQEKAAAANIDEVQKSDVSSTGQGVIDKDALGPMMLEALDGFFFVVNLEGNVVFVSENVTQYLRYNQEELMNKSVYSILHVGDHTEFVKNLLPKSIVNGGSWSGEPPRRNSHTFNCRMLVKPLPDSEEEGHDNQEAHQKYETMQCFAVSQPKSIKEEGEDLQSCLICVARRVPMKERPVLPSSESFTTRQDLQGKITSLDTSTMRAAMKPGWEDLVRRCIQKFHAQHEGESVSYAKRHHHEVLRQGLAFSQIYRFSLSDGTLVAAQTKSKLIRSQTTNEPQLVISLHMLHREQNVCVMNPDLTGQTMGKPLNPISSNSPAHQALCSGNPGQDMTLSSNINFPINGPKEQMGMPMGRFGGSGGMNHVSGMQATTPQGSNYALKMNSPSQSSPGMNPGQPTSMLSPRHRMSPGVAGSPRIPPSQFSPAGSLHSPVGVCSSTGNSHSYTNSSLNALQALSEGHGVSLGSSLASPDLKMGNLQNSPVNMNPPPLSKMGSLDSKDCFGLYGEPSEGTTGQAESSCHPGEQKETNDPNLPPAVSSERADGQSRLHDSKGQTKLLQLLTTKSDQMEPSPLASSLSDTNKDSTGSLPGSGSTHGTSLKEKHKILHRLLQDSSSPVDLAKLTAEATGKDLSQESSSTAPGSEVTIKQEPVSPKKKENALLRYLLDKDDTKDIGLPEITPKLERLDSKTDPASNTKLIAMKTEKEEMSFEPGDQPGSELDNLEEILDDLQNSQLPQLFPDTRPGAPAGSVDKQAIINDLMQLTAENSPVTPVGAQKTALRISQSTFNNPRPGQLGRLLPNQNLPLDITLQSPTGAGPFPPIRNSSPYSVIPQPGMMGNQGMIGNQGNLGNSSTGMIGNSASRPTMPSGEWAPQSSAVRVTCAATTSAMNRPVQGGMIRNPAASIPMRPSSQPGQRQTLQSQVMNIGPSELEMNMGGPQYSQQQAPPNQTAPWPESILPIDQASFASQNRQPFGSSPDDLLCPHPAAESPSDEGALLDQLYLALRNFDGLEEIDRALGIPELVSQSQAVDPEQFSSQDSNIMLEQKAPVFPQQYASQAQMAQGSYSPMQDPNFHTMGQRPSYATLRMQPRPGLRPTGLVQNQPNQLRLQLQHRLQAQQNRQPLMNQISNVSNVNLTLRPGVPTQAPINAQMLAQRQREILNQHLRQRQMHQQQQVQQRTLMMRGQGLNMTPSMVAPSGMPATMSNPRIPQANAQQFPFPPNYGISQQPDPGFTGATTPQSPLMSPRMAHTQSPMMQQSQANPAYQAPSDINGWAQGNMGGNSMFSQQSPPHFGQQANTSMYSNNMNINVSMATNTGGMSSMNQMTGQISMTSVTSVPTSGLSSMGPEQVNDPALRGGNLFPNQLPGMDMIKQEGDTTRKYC
# [5] = StAR promoter reporter inhibitors, counter-screen for LRH-1 inverse agonist project, cell-based, luminescence, high throughput (AID 651611; in the data active = inhibition above about 28%); settings: StAR promoter luciferase reporter counterscreen, at 3.6 µM, active compounds read high
# [6] = molecular target: Nuclear receptor subfamily 5 group A member 2 (Homo sapiens) (UniProt O00482); assay: LRH-1 (NR5A2) inverse agonists, retest, confirmation, cell-based, luminescence (AID 651613; in the data active = inhibition above about 42%;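 also: HEK293T cells co-transfected with LRH-1 and StAR promoter luciferase reporter; 0% = vehicle wells and 100% = parental cells lacking receptor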); settings: cell-based LRH-1 luciferase reporter, inverse agonism; at 3.6 µM; active compounds read high
# Chain of Nuclear receptor subfamily 5 group A member 2 (Homo sapiens) (O00482 whole entry, looked up): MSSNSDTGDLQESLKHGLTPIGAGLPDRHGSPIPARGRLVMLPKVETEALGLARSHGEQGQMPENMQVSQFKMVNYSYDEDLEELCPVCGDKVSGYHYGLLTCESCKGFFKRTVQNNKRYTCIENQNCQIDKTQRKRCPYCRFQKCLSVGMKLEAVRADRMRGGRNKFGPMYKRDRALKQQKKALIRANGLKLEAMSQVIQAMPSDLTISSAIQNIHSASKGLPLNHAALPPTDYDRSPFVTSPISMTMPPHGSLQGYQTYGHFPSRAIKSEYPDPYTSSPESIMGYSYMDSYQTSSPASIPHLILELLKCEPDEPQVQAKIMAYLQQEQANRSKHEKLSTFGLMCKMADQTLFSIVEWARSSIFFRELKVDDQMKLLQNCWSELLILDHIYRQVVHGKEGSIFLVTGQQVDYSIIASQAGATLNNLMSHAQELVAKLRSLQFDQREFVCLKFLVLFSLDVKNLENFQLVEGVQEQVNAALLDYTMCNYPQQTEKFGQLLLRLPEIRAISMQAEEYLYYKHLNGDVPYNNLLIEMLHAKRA
# [7] = molecular target: Steroidogenic factor 1 (Homo sapiens) (UniProt Q13285); assay: SF1 (NR5A1) inverse agonists, counter-screen for LRH-1 inverse agonist project, cell-based, luminescence, high throughput (AID 651614; in the data active = inhibition above about 44%;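 also: cells cotransfected with StAR promoter reporter and SF1 expression vector; 0% = vehicle on cells with receptor and 100% = vehicle on cells lacking receptor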); settings: cell-based SF1 luciferase reporter, at 3.6 µM, active compounds read high
# Chain of Steroidogenic factor 1 (Homo sapiens) (Q13285 whole entry, looked up, the tested form may be a part): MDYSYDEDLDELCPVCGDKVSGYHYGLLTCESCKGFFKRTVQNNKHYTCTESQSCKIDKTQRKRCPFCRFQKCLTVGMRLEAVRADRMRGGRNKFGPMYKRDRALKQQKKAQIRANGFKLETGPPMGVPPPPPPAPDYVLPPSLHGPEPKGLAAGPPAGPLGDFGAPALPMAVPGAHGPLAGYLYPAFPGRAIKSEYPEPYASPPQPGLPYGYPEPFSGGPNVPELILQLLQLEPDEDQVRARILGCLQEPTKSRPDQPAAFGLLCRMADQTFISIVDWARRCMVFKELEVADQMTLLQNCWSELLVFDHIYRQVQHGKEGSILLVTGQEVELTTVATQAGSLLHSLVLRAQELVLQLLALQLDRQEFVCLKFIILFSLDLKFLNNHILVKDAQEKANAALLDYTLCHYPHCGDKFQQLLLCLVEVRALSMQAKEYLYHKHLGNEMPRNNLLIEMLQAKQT
# [8] = VP16 transactivation reporter inhibitors, counter-screen for LRH-1 inverse agonist project, cell-based, luminescence, high throughput (AID 651615; in the data active = inhibition above about 33%); settings: Gal4-VP16 luciferase reporter cells, at 3.6 µM, active compounds read high
# [9] = molecular target: Receptor-interacting serine/threonine-protein kinase 2 (Homo sapiens) (UniProt O43353); assay: NOD2-RIPK2 binding disruptors, retest, confirmation, fluorescence, CHO cells, BLA complementation, triplicate (AID 624370;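 active = mean inhibition across replicates above a set limit taken from the earlier primary screen, cut at about 21% in these data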;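 also: 0% = DMSO-only wells and the high end = clavulanate BLA-blocked wells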); settings: CCF4 FRET, at 4.98 µM, active compounds read high
# Chain of Receptor-interacting serine/threonine-protein kinase 2 (Homo sapiens) (O43353 whole entry, looked up): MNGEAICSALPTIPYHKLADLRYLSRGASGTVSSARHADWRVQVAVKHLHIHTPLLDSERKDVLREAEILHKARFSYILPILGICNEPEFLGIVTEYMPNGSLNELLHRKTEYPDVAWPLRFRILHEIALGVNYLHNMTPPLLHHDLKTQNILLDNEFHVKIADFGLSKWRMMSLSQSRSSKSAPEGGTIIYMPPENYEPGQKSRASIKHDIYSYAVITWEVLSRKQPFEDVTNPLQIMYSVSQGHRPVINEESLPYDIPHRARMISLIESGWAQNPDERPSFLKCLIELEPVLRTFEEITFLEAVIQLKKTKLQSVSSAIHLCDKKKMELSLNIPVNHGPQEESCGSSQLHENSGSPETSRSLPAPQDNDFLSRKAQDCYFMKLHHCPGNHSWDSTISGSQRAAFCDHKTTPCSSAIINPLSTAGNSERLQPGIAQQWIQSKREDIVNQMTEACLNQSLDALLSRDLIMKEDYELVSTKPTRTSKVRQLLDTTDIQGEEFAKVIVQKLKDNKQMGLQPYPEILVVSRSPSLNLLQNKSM
# [10] = beta-lactamase reporter inhibitors in CHO cells, confirmation, artefact control for NOD2-RIPK2 interaction inhibitor project, cell-based, CHO-K1 CMV-bla, CCF4 FRET, fluorescence (AID 624371;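 active = mean inhibition above the low-control mean inhibition plus three low-control SD, cut at about 11% in these data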;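 also: 0% = DMSO only wells and 100% = clavulanate high control wells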); settings: CCF4 FRET ratio, counterscreen, at 4.98 µM, active compounds read high
# [11] = test system: DAF-12 nuclear receptor (Heterodera glycines), GAL4-LBD fusion; assay: H. glycines DAF-12 receptor agonists, confirmation, cell-based, luminescence, HEK293, GAL4-LBD fusion (AID 743050;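 active = mean activation over triplicate wells above the hit cutoff derived from the earlier primary screen, cut at about 11% in these data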;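 also: 0% = DMSO low control and 100% = 2 mM sodium butyrate high control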); settings: HEK293 GAL4-hgDAF12 luciferase reporter, agonist mode; at 6.8 µM; active compounds read high; percent of butyrate response
# [12] = molecular target: Oxysterols receptor LXR-beta (Homo sapiens) (UniProt P55055); assay: LXR agonists, Gal4 luciferase reporter, confirmation, counter-screen for hgDAF-12 agonist project, cell-based, luminescence, HEK293, H. glycines campaign (AID 743051;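 active = mean activation of the triplicate above a set limit carried over from the primary screen, none filed active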); settings: 24 h, at 6.8 µM, active compounds read high
# Chain of Oxysterols receptor LXR-beta (Homo sapiens) (P55055 whole entry, looked up, the tested form may be a part): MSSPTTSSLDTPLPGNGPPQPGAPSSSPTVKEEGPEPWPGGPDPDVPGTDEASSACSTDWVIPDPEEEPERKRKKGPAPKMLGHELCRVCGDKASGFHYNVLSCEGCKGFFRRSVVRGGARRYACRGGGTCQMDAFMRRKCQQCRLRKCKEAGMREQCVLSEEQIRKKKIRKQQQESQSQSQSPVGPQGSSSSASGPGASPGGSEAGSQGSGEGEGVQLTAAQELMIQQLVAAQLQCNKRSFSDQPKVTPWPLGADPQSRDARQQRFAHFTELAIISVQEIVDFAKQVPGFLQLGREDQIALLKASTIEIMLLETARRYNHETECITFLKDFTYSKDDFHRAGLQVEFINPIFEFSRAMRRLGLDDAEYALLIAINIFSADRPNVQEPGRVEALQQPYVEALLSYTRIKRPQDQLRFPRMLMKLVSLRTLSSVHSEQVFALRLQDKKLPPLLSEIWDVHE
smiles,measurement,setting,value
CCN1CCN(C(=S)c2ccc(-c3ccccc3)cc2)CC1,inhibition,[1],37.8%
same,inhibition,[2],12.8%
same,inhibition,[3],15.4%
same,inhibition,[4],78.8% (active)
c1ccc2c(-c3cccc4nccn34)cncc2c1,inhibition,[1],33.6%
same,inhibition,[2],30.7% (active)
same,inhibition,[3],5.09%
same,inhibition,[4],11%
Cc1ncc(CO)c(/C=N/Nc2ccc(C(F)(F)F)cn2)c1O,inhibition,[1],11.6%
same,inhibition,[2],18.7%
same,inhibition,[5],71.1% (active)
same,inhibition,[6],84% (active)
same,inhibition,[7],70.5% (active)
same,inhibition,[8],65.7% (active)
same,inhibition,[3],8.88%
same,inhibition,[4],38.8%
COc1ccc(CNc2ncc(-c3ccc(F)cc3)n2C)c2ccccc12,inhibition,[1],41.3%
same,inhibition,[2],-14.1%
same,inhibition,[3],24.8%
same,inhibition,[4],94.5% (active)
Cc1ccc(C(=O)C(C(=O)/C=C/c2ccccc2)=C2SCCCS2)cc1,inhibition,[1],44.4%
same,inhibition,[2],34.3% (active)
same,inhibition,[5],30.6% (active)
same,inhibition,[6],54.2% (active)
same,inhibition,[7],47.2% (active)
same,inhibition,[8],44.5% (active)
same,inhibition,[3],42.6% (active)
same,inhibition,[4],56% (active)
COc1ccc(CCNc2c(C)c(C)nc3ncnn23)cc1,inhibition,[1],-13.9%
same,inhibition,[2],29.1% (active)
same,inhibition,[6],58.5% (active)
same,inhibition,[7],62.6% (active)
COc1ccc(-c2noc(CCCCC(=O)N3CCN(c4cc(C)ccc4C)CC3)n2)cc1,inhibition,[1],-26%
same,inhibition,[2],32.4% (active)
same,inhibition,[3],29.6%
same,inhibition,[4],48.2% (active)
O=C(CCl)Nc1ccc(Oc2cnc3ccccc3n2)cc1,inhibition,[1],4.66%
same,inhibition,[2],2.08%
same,inhibition,[5],43.6% (active)
same,inhibition,[6],74.4% (active)
same,inhibition,[7],77.4% (active)
same,inhibition,[8],18.3%
same,inhibition,[3],19.5%
same,inhibition,[4],46.6% (active)
Cc1ccc(-c2cc(C(=O)NCCCN3CCOCC3)no2)cc1,inhibition,[1],8.12%
same,inhibition,[2],-4.18%
same,inhibition,[3],-12.9%
same,inhibition,[4],53.2% (active)
CCN(C(=O)c1cc(S(=O)(=O)N2CCCCC2)c[nH]1)c1ccc(OC)cc1,inhibition,[1],28.1%
same,inhibition,[2],22.5%
same,inhibition,[3],8.33%
same,inhibition,[4],25.9%
COc1ccc(NC(=O)C(c2ccncc2)n2c(=O)c(-c3cc4ccccc4[nH]3)nc3ccccc32)cc1 (stereo not given),inhibition,[9],39.5% (active)
same,inhibition,[10],61.5% (active)
O=C(Cc1csc(Nc2nc(=S)[nH]c3ccccc23)n1)NCCCN1CCN(c2cccc(Cl)c2)CC1,inhibition,[9],38% (active)
same,inhibition,[10],55.8% (active)
O[C@H]1C[C@H](c2ccc(Cl)cc2)N(Cc2cccs2)C[C@@H]1n1cc(C2CC2)nn1,inhibition,[9],-0.97%
same,inhibition,[10],0.34%
C[C@H]1CN([C@@H](C)CO)C(=O)c2cc(-c3cccc(F)c3)cnc2O[C@@H]1CN(C)S(C)(=O)=O,inhibition,[9],-4.32%
same,inhibition,[10],-1.39%
CNc1cncc(-c2ccc(NS(C)(=O)=O)cc2)n1,inhibition,[1],20.8%
same,inhibition,[2],31% (active)
same,activation,[11],8.61%
same,activation,[12],0.06%
O=C(Nc1ccc(OCc2ccccc2Cl)cc1)c1cccnc1,inhibition,[1],-2.33%
same,inhibition,[2],-5.23%
same,inhibition,[3],27%
same,inhibition,[4],52.2% (active)
O=[N+]([O-])/C=C/c1ccc2c(ccn2Cc2ccccc2)c1,inhibition,[9],83.3% (active)
same,inhibition,[10],7.27%
Cc1ccccc1Cn1c(C)nc2ccccc21,inhibition,[1],-27.4%
same,inhibition,[2],29.1% (active)
same,inhibition,[3],20%
same,inhibition,[4],27%
CC1CCN(c2ccc(-c3cccc(NC(=O)C(F)(F)F)c3)nn2)CC1,inhibition,[1],-55.7%
same,inhibition,[2],-29.6%
same,inhibition,[3],-9.14%
same,inhibition,[4],60% (active)
CC(C)(C)OC(=O)N1CCC(NC(=O)c2[nH]cnc2C(=O)N[C@@H](Cc2ccccc2)C(=O)OCc2ccccc2)CC1,inhibition,[9],16.1%
same,inhibition,[10],-4.79%
O=C(Nc1ccc2c(c1)OCCO2)C(c1cc2ccccc2o1)N1CCN(c2ccc(F)cc2)CC1 (stereo not given),inhibition,[1],3.86%
same,inhibition,[2],-2.84%
same,inhibition,[3],-43.1%
same,inhibition,[4],28.6%
CCN(CC)CC(C)(C)C(=O)/C=C/c1ccc(/C=C/C(=O)C(C)(C)CN(CC)CC)cc1,inhibition,[2],84.5% (active)
same,inhibition,[5],84.9% (active)
same,inhibition,[6],99.6% (active)
same,inhibition,[7],95.1% (active)
same,inhibition,[8],88.8% (active)
CC(=O)N1CCCC(c2cc(C(=O)Nc3ccccc3)no2)C1 (stereo not given),inhibition,[1],-48.3%
same,inhibition,[2],-15.3%
same,inhibition,[3],-36.7%
same,inhibition,[4],40.6%
COc1ccc(C2=CC(c3cccc(OC)c3)n3nnnc3N2)cc1 (stereo not given),inhibition,[9],3.71%
same,inhibition,[10],10.4% (active)
